Reference: article PMC4336329 (PLoS ONE, 2015)
Hit rate of the full screen: of about 310,000 compounds, about 14,000 (4.5%) showed an effect of 50% or more. The effect is printed as a negative number. The entries come from a sample that favours strong results as a whole.

What follows are molecules tested against human ether-à-go-go-related gene (hERG) potassium channel (human, UniProt Q12809) (assay: primary screen, population patch clamp on CHO cells stably expressing hERG; higher = less effect of the substance).
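Also: peak tail current of the secondary pulse compared with the same well before compound.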

Chain of human ether-à-go-go-related gene (hERG) potassium channel (Q12809 whole entry, looked up): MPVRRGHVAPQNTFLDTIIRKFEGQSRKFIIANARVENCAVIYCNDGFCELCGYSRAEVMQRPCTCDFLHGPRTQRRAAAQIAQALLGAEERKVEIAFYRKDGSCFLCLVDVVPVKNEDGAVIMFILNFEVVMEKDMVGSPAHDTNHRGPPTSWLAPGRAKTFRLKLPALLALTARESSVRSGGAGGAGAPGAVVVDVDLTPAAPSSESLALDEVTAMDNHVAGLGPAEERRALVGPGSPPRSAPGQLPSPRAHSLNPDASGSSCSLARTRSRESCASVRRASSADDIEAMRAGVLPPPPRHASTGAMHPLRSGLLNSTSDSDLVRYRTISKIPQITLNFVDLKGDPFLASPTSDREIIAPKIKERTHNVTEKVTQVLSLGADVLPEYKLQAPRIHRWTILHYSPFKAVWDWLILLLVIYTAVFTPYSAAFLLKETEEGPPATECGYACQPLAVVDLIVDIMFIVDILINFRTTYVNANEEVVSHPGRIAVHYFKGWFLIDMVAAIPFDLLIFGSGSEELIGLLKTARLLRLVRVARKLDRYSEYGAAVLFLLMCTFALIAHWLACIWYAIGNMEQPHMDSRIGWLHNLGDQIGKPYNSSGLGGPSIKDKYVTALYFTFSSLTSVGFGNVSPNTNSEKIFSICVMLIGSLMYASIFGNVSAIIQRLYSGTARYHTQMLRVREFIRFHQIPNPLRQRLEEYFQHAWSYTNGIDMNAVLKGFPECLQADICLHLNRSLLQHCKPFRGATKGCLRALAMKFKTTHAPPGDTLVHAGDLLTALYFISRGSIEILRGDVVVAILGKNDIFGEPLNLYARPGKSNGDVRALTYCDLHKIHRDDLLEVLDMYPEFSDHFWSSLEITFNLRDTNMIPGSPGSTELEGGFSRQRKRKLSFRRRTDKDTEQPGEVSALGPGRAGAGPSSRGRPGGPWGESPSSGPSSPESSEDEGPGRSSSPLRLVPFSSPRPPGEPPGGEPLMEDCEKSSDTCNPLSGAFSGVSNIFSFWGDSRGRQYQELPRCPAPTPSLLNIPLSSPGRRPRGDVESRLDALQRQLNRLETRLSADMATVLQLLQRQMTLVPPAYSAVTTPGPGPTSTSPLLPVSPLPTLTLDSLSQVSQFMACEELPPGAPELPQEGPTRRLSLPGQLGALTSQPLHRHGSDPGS

Compound | hERG current change (%, negative = inhibition) at 10uM [%]
Cc1ccccc1NCC(=O)N/N=C\c1ccc2c(c1)OCO2 | -0.637
Cc1ccc(C(=O)c2c3ccc(C(F)(F)F)cc3[n+]([O-])n2CCCC(N)=O)cc1 | -62.9
COc1cc(S(=O)(=O)NCc2ccc3c(c2)OCO3)ccc1Cl | -26.1
N#Cc1nc(-c2ccco2)oc1N1CCN(c2ccccc2)CC1 | -62.9
CN(C)c1ccc(/C=N/NC(=O)c2cccc(N3CCCC3=O)c2)cc1 | 12.7
CC[C@@H](C)[C@H](NC(=O)Cc1c(C)c2cc3c(C)coc3c(C)c2oc1=O)C(=O)O | 6.21
O=C(Nc1cccc(F)c1)C1CCN(C(=O)c2ccc(Br)cc2)CC1 | -65.1
COc1cccc2c(=O)c3c([nH]c12)OC(C)(C)C3 | 13
CCC(C)[C@H](NC(=O)[C@H](Cc1ccccc1)n1c(=O)[nH]c2ccccc2c1=O)C(=O)NCC1CCC(C(=O)O)CC1 (stereo partly shown) | 20.4
COc1cc(SC)ccc1C(=O)NCCNC(=O)c1nonc1N | -6.81
COCCn1cnc2c1c(=O)n(CC(=O)NN)c(=O)n2Cc1ccccc1 | 8.95
Cc1ccc(C(=O)N/C(=C/c2ccc(F)cc2)C(=O)NCc2ccncc2)cc1 | -72.8
COCCCNC(=S)NCCNc1nc2cc(C)c(C)cc2cc1C#N | -2.23
COc1ccc(CSCCc2n[nH]c(=S)n2-c2ccccc2)cc1C | 0.99
CCOc1ccc(CCNC(=O)CS(=O)Cc2nc(-c3ccccc3Cl)oc2C)cc1OCC (stereo not shown) | -10.7
Cc1cc(C)c(NC(=O)CSc2nnc(CNC(=O)c3ccccc3F)o2)c(C)c1 | -6.38
Cc1cccc(OCC(O)CN2CCNCC2)c1.Cl (stereo not shown) | 26.5
CCC(=NCCCn1ccnc1)c1c(O)n(-c2ccccc2)c(=O)[nH]c1=O | 7.4
O=C(CN1CCN(C(=O)c2ccccc2)CC1)Nc1cc(S(=O)(=O)N2CCCC2)ccc1Cl | -32.8
CC(=O)c1c(C)[nH]c(C(=O)Nc2cc(S(=O)(=O)N3CCCCC3)ccc2C)c1C | 2.24

Compound | hERG current change (%, negative = inhibition) at 10uM [%]
Cc1nc2cc(C(F)(F)F)ccc2n1C1CCN(CC(=O)N2CCCC2)CC1 | -13.1
CCOC(=O)C1CCCN(c2nnnn2-c2ccccc2)C1 (stereo not shown) | -5.57
CC1CCC/C(=C\Nc2ccc(O)cc2)C1=O (stereo not shown) | -0.0111
Cc1cc(C)c(CN2CCC(n3nccc3NC(=O)C3CCCC3)CC2)cc1C | -70.7
CCOC(=O)N1CCN(C(=O)C2CCN(C(=O)c3ccc(C(C)(C)C)cc3)CC2)CC1 | -31
Cc1ccc(-c2nn(C)c(=O)c3ccccc23)cc1S(=O)(=O)NCCN(C)C | 4.35
O=C(O)C1CCCCC1C(=O)N1CCN(S(=O)(=O)c2ccc(F)cc2)CC1 (stereo not shown) | 8.47
Cc1csc(NC(=O)c2cccnc2)n1 | 13.5
CN(CC(=O)Nc1cccc(F)c1)C(=O)CCc1nc2ccccc2c(=O)[nH]1 | 2.42
CC(C)N(CCNC(=O)COc1ccc2oc3c(c2c1)CCCC3)C(C)C | -73.3
COc1ccc(Cl)cc1NC(=O)CSc1nnc(CN2CCOCC2)n1-c1ccc(Cl)cc1 | -46.6
Cc1ccc(/C=C/C(=O)OCC(=O)Nc2ccc3[nH]c(=O)[nH]c3c2)o1 | 2.52
Cc1ccc(C)c(CN2C(=O)CSc3ccc(C(=O)NCC(C)CN4CCC(C)CC4)cc32)c1 (stereo not shown) | -75.8
Cc1ccc(S(=O)(=O)[N-]c2nc3ccccc3nc2-n2cc[n+](Cc3ccccc3)c2)cc1 | 11
Cn1c(SC2CCCCC2=O)nnc1-c1ccccc1F (stereo not shown) | 9.45
CCc1cc(C(=O)Nc2cc(Cl)ccc2N2CCN(C)CC2)sc1C | 3.43
COc1cccc(CNC(=O)CCC2CCCN(C(=O)c3cc(C)on3)C2)c1 (stereo not shown) | 5.3
Nc1c(C(=O)CCC(=O)O)oc2ccc(Cl)cc12 | -9.4
O=[N+]([O-])c1ccc(CSC2=NCCS2)cc1 | -15.3
Cc1ccc2nc3c(nc2c1C)C(O)=C3O | 6.68

Compound | hERG current change (%, negative = inhibition) at 10uM [%]
Cc1nn(Cc2cccc(C(=O)Nc3ccn(Cc4ccccc4F)n3)c2)c(C)c1[N+](=O)[O-] | 6.24
CC(CN1CCN(C/C=C/c2ccccc2)CC1)c1ccccc1.O=C(O)C(=O)O (stereo not shown) | -59.6
Cc1sc(NC(=O)c2ccco2)c(CN2CCCCC2)c1C | -49.9
COc1ccc(C(=O)NCc2nnc(SCCOc3ccccc3)n2C)cc1 | -15.5
CN1/C(=C/C=C(C#N)C#N)C(C)(C)c2ccccc21 | 14.7
O=C(/C=C/c1ccc(Cl)cc1)N(Cc1ccccc1)C1CCS(=O)(=O)C1 (stereo not shown) | -75
O=C(c1ccc(Cl)cc1)N1CCC(O)(CSc2ccc(Cl)cc2)CC1 | -44.4
CCOc1ccc(C(O)(CCC(C)C)C(CN2CCOCC2)c2ccccc2)cc1.Cl (stereo not shown) | 13.3
Cc1noc(C)c1C(=O)NCc1ccco1 | 0.0994
COc1ccc(NC(=O)COc2ccc(C)cc2)c([N+](=O)[O-])c1 | 7
C=CCn1c(O)c(C(C)=NCCc2ccccc2)c(=O)[nH]c1=O | -14.7
Cc1ccc(OCCCCn2ccnc2C)c(C)c1.O=C(O)C(=O)O | -64.1
COc1cccc(-c2nn3c(-c4cc(C)[nH]n4)nnc3s2)c1 | -57.5
Cc1cc(Cl)ccc1NC(=S)NCCCN1CCCC1=O | 7.99
C[C@H]1CN=C(N(C)C)N1CCCCc1ccccc1 | -25.5
Cc1ccc(NC(=O)c2ccc(Cl)c(NC(=O)c3cccs3)c2)cc1 | -12.5
NNC(=O)c1cncn1-c1ccc(F)cc1 | 23.7
O=C(CN1CCN(c2cccc(Cl)n2)CC1)N1CC(O)CO1 (stereo not shown) | 19.6
